# Test results as given in PubChem BioAssay AID893 (National Center for Advancing Translational Sciences (NCATS), 2007).
# About 5,700 (7.6%) of roughly 75,000 compounds were called active. Not shown: some 7% with an inconclusive outcome. This is one part of a sample in which actives are shown more often than they occur. The call rests on the fitted dose curve; in most records, active means well fitted inhibition curve with a large enough effect; inconclusive means small, poorly fitted or top-dose-only effect; inactive means no such curve, though single readings can be large or run the other way.
# Biological target: 3-hydroxyacyl-CoA dehydrogenase type-2 (Homo sapiens) (UniProt Q99714)
# Experiment: qHTS Assay for Inhibitors of HSD17B4, hydroxysteroid (17-beta) dehydrogenase 4;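 further: the protocol describes HADH2 (HSD17B10) and not the HSD17B4 of the title; nearly all actives have a fitted effect of over 70% in size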
# Conditions: recombinant HSD17B10, NADH fluorescence kinetic; series mostly up to 57.1 µM; activity change, negative = inhibition: at the top concentration
# Method in brief: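 His-tagged E. coli-expressed HADH2 at 20 nM in 100 mM Tris-HCl pH 9.0 with 0.01 % Tween-20, preincubated 15 min with compound at room temperature. Reaction with 1 mM NAD+ and 90 uM beta-hydroxybutyryl coenzyme A; NADH fluorescence (360/450 nm) read kinetically over 4 min, last minus first point.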
# On the % scale 0 is the no-effect control and ±100 the full control effect; potency means the concentration at half of the fitted maximal effect.
SMILES,"activity change, negative = inhibition",Potency
O=C1c2ccccc2-c2ncnc3c(N4CCOCC4)cc(N4CCOCC4)c1c23,0.627% (inactive),
O=C(NCCc1ccc(Cl)cc1)C1CC(=O)N(C2CCCCC2)C1 (configuration not stated),4.48% (inactive),
O=C(CS(=O)(=O)c1cn(Cc2cccc(F)c2)c2ccccc12)N1CCCCC1,2.43% (inactive),
CN1CCN(c2ncc3nc(-c4ccc(Cl)cc4)c(=O)n(-c4ccccc4)c3n2)CC1,,25.1 µM (active)
Cc1ccc(N2C(=O)c3oc4ccccc4c(=O)c3C2c2cccnc2)nc1 (configuration not stated),5.96% (inactive),
COC(=O)C(C(=O)OC)[C@@H]1CCCC(=O)C1,8.89% [at 11.4 µM] (inactive),
CNc1nc(-c2ccccc2OC)nc2ccccc12,-21.6% (inactive),
CCOc1ccccc1N(CC(=O)Nc1ccccc1C(=O)OC)S(C)(=O)=O,-13.6% (inactive),
COCCn1c(=O)c(-c2cccs2)nc2cnc(N3CCN(C)CC3)nc21,,20 µM (active)
O=C(NCc1ccco1)C1CCCN(S(=O)(=O)c2cccc3nonc23)C1 (configuration not stated),-23.9% (inactive),
CCCCc1c(O)nc2n(c1=O)CCS2,13.8% (inactive),
CCCC(=O)Nc1cccc(-c2cn3ccsc3n2)c1,11.3% (inactive),
Cc1cc(=O)[nH]c(SCc2cc(Cl)ccc2OC(F)F)n1,-11.7% (inactive),
Cc1ccc(S(=O)(=O)N2C3C=CC(C3)C2C(=O)O)cc1 (configuration not stated),6.36% (inactive),
CC[C@@H]1Cc2cc(O)ccc2C2=C1c1ccc(O)cc1C[C@H]2CC,,25.1 µM (active)
CC1CCN(C(=O)CSc2ccc3nnc(-c4cccc(F)c4)n3n2)CC1,-12.3% (inactive),
Cc1cc(C)nc(NC(=O)Nc2ccccc2C(F)(F)F)n1,-1.71% (inactive),
CCc1c(C)nc2cc(-c3cccs3)[nH]n2c1=O,,31.6 µM (active)
CCC(=O)c1ccc(OCC(O)CN2CC(C)OC(C)C2)cc1 (configuration not stated),0.889% (inactive),
CCC1(C)CC(=O)NC1=O (configuration not stated),-1.08% (inactive),
CN(C)/C=C1/Nc2ccccc2C1=O,-21.3% (inactive),
COc1cccc(-c2nc(S(=O)(=O)c3ccccc3)c(N3CCOCC3)o2)c1,-22.1% (inactive),
COC(=O)c1ccc(C(NC(=O)OCc2ccccc2)/C(C)=C/[C@@H](C)C(=O)NCc2cc(C)on2)cc1 (some centres not stated),-4.34% (inactive),
Cc1c2c(nc3ccccc13)-c1cccc(=O)n1C2,,7.94 µM (active)
O=c1c2ccccc2oc2nc(C3CCCCC3)n(Cc3ccco3)c(=O)c12,-7.64% (inactive),
N#Cc1c(NC(=O)CSc2nc3ccccc3c(=O)n2Cc2ccco2)sc2c1CCCC2,-28.8% (inactive),

SMILES,"activity change, negative = inhibition",Potency
c1ccc2cc(OCCN3CCCC3)ccc2c1,1.12% (inactive),
CC(=O)Nc1cccc(-c2cnc3ccccc3n2)c1,-2.86% (inactive),
c1cncc(-c2nc(N3CCNCC3)c3ccccc3n2)c1,-9.08% (inactive),
CCOC(=O)C1=C(CC)Nc2ccccc2N=C1NC(=O)c1cccc(S(=O)(=O)N2CCCC2)c1,-10.6% (inactive),
O=C(c1ccco1)N1CCN=C1SCc1cccc(Cl)c1,9.16% (inactive),
COc1ccc(N(CC(=O)NC(C)(C)C)C(=O)c2ccco2)cc1,7.51% (inactive),
CC1(C)OC2CC3C4CCC5=CC(=O)CCC5(C)C4(F)C(O)CC3(C)[C@]2(C(=O)CCl)O1 (some centres not stated),-11.4% (inactive),
CCCc1[nH]nc2c1C(C1CC=CCC1)C(C#N)=C(N)O2 (configuration not stated),-17.4% (inactive),
C#CCC(C(=O)OC)(C(=O)OC)C(C[N+](=O)[O-])c1ccccc1 (configuration not stated),-8.6% [at 11.4 µM] (inactive),
Cc1cccn2c(=O)c3cc(C(=O)NCc4ccccn4)n(C)c3nc12,,3.16 µM (active)
COc1cccc(N2CCN(C3CC(=O)N(c4ccc(Cl)cc4)C3=O)CC2)c1 (configuration not stated),-12.5% (inactive),
CCN1C(=O)C(C(=O)NC(C)c2ccccc2)C2CC1(C)Oc1ccccc12 (configuration not stated),1.95% (inactive),
O=C(OCc1nnc(-c2ccccc2)o1)c1ccc2c(c1)C(=O)N(CCc1ccccc1)C2=O,9.34% (inactive),
c1ccc(CCC2=NCCn3cccc32)cc1,4.34% (inactive),
Cc1ccc(C(=O)NCCNS(=O)(=O)c2ccccc2)cc1,7.56% (inactive),
Cc1nc2c(C(=O)NCc3ccc4c(c3)OCO4)c[nH]n2c(=O)c1Cc1ccccc1F,,31.6 µM (active)
CC(C)n1c(C(O)c2ccccc2)nc2ccccc21 (configuration not stated),12.2% (inactive),
CCOC(=O)CCCNC(=O)CN1C(=O)NC(CCc2ccccc2)C1=O (configuration not stated),5.32% (inactive),
O=C(Cn1ccc(=O)[nH]c1=O)Nc1ccc(C(=O)O)c(O)c1,-0.357% [at 11.4 µM] (inactive),
Cc1ccc(Nc2cc(=O)n(C3CCCCC3)c(=O)[nH]2)cc1C,0.726% (inactive),
COCCn1c(-c2ccc(OC)c(OC)c2)nc2ccccc21,,25.1 µM (active)
O=S(=O)(O)CCN1CCOCC1,1.92% (inactive),
Cc1cc(N(C)C)cc(C)[n+]1[O-],-0.103% (inactive),
COC(=O)c1c(NC(=O)c2cccs2)sc2c1CCCC2,,31.6 µM (active)
COC(=O)c1ccc(C23CC4(C2)[C@H](CN(Cc2cccnc2)[C@@H]4c2ccccc2)C3c2ccc(Cl)nc2)cc1 (some centres not stated),15% (inactive),
CCOc1ccc2[nH]c(=O)c(C(c3nnnn3CCOC)N3CCOCC3)cc2c1 (configuration not stated),,10 µM (active)

SMILES,"activity change, negative = inhibition",Potency
Cn1cccc1Cc1nnc(SCC(=O)NCCc2ccccc2)n1-c1ccc(F)cc1,3.88% (inactive),
Cc1ccc(NC(=O)C2CCCN(S(=O)(=O)c3c(C)noc3C)C2)c(C)c1 (configuration not stated),-2.12% (inactive),
CCC1=C/C(=C\c2ccc3c(c2)OCO3)C(=O)S1,,25.1 µM (active)
Cn1c(-c2ccc(C(=O)c3ccccc3)s2)nc2ccccc21,,25.1 µM (active)
CC(Sc1nc2ccccc2c(=O)n1Cc1ccco1)C(=O)c1ccccc1 (configuration not stated),7.76% (inactive),
Cc1ccccc1NC(=O)c1ccccc1,-1.95% (inactive),
CC(C)(C)c1ccc(OC2C=CC(C#Cc3ccccc3)OC2CO)cc1 (configuration not stated),-6.55% [at 11.4 µM] (inactive),
CCn1nnc(NC(=O)c2cc(Cl)c(OC)c(Cl)c2)n1,6.89% (inactive),
CC(C)(C)NCC[C@@H](O)c1cc(C(F)(F)F)nc2c(C(F)(F)F)cccc12,3.93% [at 11.4 µM] (inactive),
Cc1cccn2c(=O)c3cc(C(=O)N4COCC4(C)C)n(C)c3nc12,,7.94 µM (active)
CC1CCCC(N2CCN(C(=O)c3ccc(F)cc3)CC2)C1 (configuration not stated),1.55% (inactive),
CNC(=O)C1(C)C=CC2(CCCCC2)N1C(C)=O (configuration not stated),5.61% (inactive),
CO[C@H]1COC(=O)[C@H](Cc2ccccc2)NC(=O)C/C=C\[C@@H](C)[C@H](OC)COC(=O)C/C=C\[C@@H]1C,-5.43% [at 11.4 µM] (inactive),
CC1Cn2c(nnc2-c2cccs2)S1 (configuration not stated),-1.46% (inactive),
CCCCn1c(CN2CCN(CCO)CC2)nc2ccccc21,14.8% (inactive),
C#CC(C)(C)NC(=O)CSc1nc2c(c(=O)n(C)c(=O)n2C)n1CCCC,-0.34% (inactive),
COc1ccc(CCn2c(-c3ccco3)nc3nc4ccccc4nc32)cc1OC,-12.8% (inactive),
CCCOc1cccc(C(=O)Nc2nnn(CCC)n2)c1,11.2% (inactive),
COc1ccc(N(CC(=O)NC2CCCCCCC2)S(=O)(=O)c2c(C)nn(C)c2C)cc1,-1.12% (inactive),
CC1=C(C(=O)Nc2ccccc2)C(c2cccs2)C(C#N)=C(SCC#N)N1 (configuration not stated),,31.6 µM (active)
Cc1ccc(Cn2ccc(NC(=O)C3C4CCC(C4)C3C(=O)O)n2)cc1 (configuration not stated),-2.8% (inactive),
COc1cccc2sc(Nc3nc(C)c(C(C)=O)s3)nc12,-6.55% (inactive),
COC(=O)c1cn(-c2ccccc2)nc1-c1cccnc1,12.2% (inactive),
CC12CN3CC(C)(CN(C1)C3c1ccc(Cl)cc1Cl)C2=O (configuration not stated),4.79% (inactive),
O=C(CSc1nnc(-c2ccccc2)o1)N1CCOCC1,11% (inactive),
O=c1c2ccccc2oc2nc3n(c(=O)c12)CCCS3,,25.1 µM (active)

SMILES,"activity change, negative = inhibition",Potency
COc1ccc(C(=O)OCC(=O)c2ccc(C)c(S(=O)(=O)N3CCOCC3)c2)cc1OC,55.3% (inactive),
Cc1noc(C)c1S(=O)(=O)N(CC(=O)NCc1ccc(Cl)cc1)c1ccc2c(c1)OCO2,4.33% (inactive),
Cn1c(=O)c(-c2ccccc2)nc2cnc(N3CCNCC3)nc21,,25.1 µM (active)
CC1CCCCC1NC(=O)CSc1nnc(N)s1 (configuration not stated),-0.695% (inactive),
c1csc(-c2nc(-c3ccncc3)no2)c1,6.88% (inactive),
CCOC(=O)C1=C(O)CSC1=Nc1cccc(Cl)c1,5.61% (inactive),
CC(C(=O)N1CCOCC1)N1c2cccc3cccc(c23)S1(=O)=O (configuration not stated),,31.6 µM (active)
O=C(COC(=O)c1ccccc1C(=O)c1ccccc1)c1ccco1,7.35% (inactive),
CCOc1ccccc1C1C(C(=O)OC)=CN(C)C=C1C(=O)OC,,25.1 µM (active)
COc1ccc(C(=O)NC(=O)CSc2nnc(-c3ccco3)n2-c2ccccc2)cc1,-19.2% (inactive),
CCOc1ccc(-c2nnc3ccc(SC)nn23)cc1,-6.07% (inactive),
Cn1c(NC(=O)c2ccc3c(c2)OCO3)cc(=O)n(C)c1=O,-13.5% (inactive),
CC(=O)OCC1OC(C#Cc2ccccc2Cl)C=CC1OC(C)=O (configuration not stated),-6.58% [at 11.4 µM] (inactive),
CCOC(=O)c1cn(CC(=O)Nc2ccc(C(C)C)cc2)nn1,-0.682% (inactive),
O=C(O)c1c(Br)c(Br)c(Br)c(Br)c1C1c2ccc(O)cc2Oc2cc(O)ccc21,,0.794 µM (active)
COC(=O)C1=CN(C)C=C(C(=O)OC)C1c1ccc(Cl)cc1Cl,,31.6 µM (active)
CCc1ccc(NC(=O)CSc2nnc(-c3cnccn3)n2Cc2ccco2)cc1,-6.46% (inactive),
Cc1ccc2nc(-c3ccccc3)cc(C(=O)O)c2c1,-22.3% (inactive),
COc1ccc2[nH]cc(CCNc3ncnc4ccc(-c5ccccc5CN(C)C)cc34)c2c1,14.2% (inactive),
O=C(COc1ccc(S(=O)(=O)NCCc2ccccc2)cc1)N1CCCC1,-0.347% (inactive),
Cc1ccc(S(=O)(=O)N(C)CC(=O)N2CCc3ccccc32)cc1,-7.67% (inactive),
CC1(C)OC2CC(=O)OC[C@@]23C1CC(=O)[C@]1(C)C3CC[C@@]2(C)C(c3ccoc3)OC(=O)C3O[C@@]321 (some centres not stated),8.38% (inactive),
COc1cc(C(O)c2nc3ccccc3n2C)cc(OC)c1OC (configuration not stated),9.03% (inactive),
COc1ccc(C2C3=C(CC(C)(C)CC3=O)Oc3ncn4nc(-c5cccnc5)nc4c32)cc1OC (configuration not stated),6.85% (inactive),
